Screening data deposited in PubChem by several laboratories.
An excerpt weighted towards active compounds, which were near 3% of everything screened.
TRPM1 prom inh: inhibitors of MITF-dependent TRPM1 promoter reporter, primary screen, cell-based, SK-MEL-5, single point, luciferase; SK-MEL-5 TRPM1 promoter luciferase, 24 h; inhibition, % at 12.5 µM; hit rate 0.83% among 330,000; AID 488899, 2010;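 active = mean inhibition across replicates of 60% or more, whatever share of single replicates reaches that level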
Peg3 prom inh-1: Peg3 promoter-driven luciferase inhibitors, primary screen, cell-based, HeLa, luciferase luminescence | HeLa PEG-Prom luciferase reporter, overnight | inhibition, % at 20 µM | hit rate 1.7% among 360,000 | AID 588405, 2011;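 active = inhibition of at least 50% at 20 µM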
HIF-2a inh: HIF-2a reporter inhibitors, primary screen, luminescence, 786-0 RCC cells; 786-0 RCC cells HIF-2a reporter, luciferase luminescence, overnight; hit rate 0.72% among 360,000; inhibition, % at 18.8 µM;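 active = inhibition of the luminescence signal of 40% or more relative to plate controls, in a single-dose primary screen at 18.75 µM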
EBV LMP1 NFkB: EBV LMP1-driven NF-kappaB luciferase reporter inhibitors, primary screen, cell-based, luminescence, single point | inhibition, % at 12.5 µM | hit rate 0.69% among 350,000 | LMP1-induced NF-kappaB luciferase reporter cells; in the data active = inhibition above about 41%
CF NFkB block: inhibitors of PAF-induced NF-kB signaling, primary screen, cell-based, GFP fluorescence, uHTS. KKLEB NF-kB-GFP reporter, GFP fluorescence overnight. inhibition, % at 5 µM. hit rate 0.86% among 360,000. AID 588850, 2011;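 active = at least 50% inhibition at 5 µM, scaled per plate between neutral and stimulator controls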;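 note: PAF is a Pseudomonas aeruginosa culture filtrate used as stimulus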
KKLEB cytotox: cytotoxicity in KKLEB CF airway cells, primary screen, cytotoxicity control for CF NF-kB inhibitor project, cell-based, uHTS, fluorescence assay plates; activity change (cytotoxicity), % at 5 µM; AID 602141, 2011; KKLEB CF airway cells viability, ATPlite luminescence, overnight; hits give low values; cells stimulated with P. aeruginosa culture filtrate; hit rate 0.36% among 360,000;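 active = corrected activity change at or below -50% at 5 µM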
Peg3 prom inh-2: Peg3 promoter reporter inhibitors, retest, confirmation, cell-based, HeLa, luciferase reporter, single concentration; shares compounds with Peg3 prom inh-1; HeLa PEG-Prom luciferase reporter, luminescence, overnight; inhibition, % at 20 µM; hit rate 84% among 1,300;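 active = at 20 µM dose, 40% or more inhibition averaged across four replicates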
Numbers stand for hits.

For CCN1CCN(Cc2c(O)ccc3c2O/C(=C\C=C\c2ccccc2)C3=O)CC1 the results were TRPM1 prom inh inactive, Peg3 prom inh-1 108, HIF-2a inh 92, EBV LMP1 NFkB inactive, CF NFkB block inactive, KKLEB cytotox inactive and Peg3 prom inh-2 77.
For CC1=NOC(=O)/C1=C\c1ccc(-c2ccccc2Br)o1 the results were TRPM1 prom inh 89.2, Peg3 prom inh-1 93.2, HIF-2a inh 49.4, EBV LMP1 NFkB inactive, CF NFkB block 58.5, KKLEB cytotox inactive and Peg3 prom inh-2 98.8.
Cc1ccc(S(=O)(=O)Nc2ccccc2OC(C(=O)OC(C)(C)C)C(=O)OC(C)(C)C)cc1 was read as HIF-2a inh inactive.
For Cc1nc2c(-c3ccc(Cl)cc3)c(C)[nH]n2c(=O)c1Cc1ccccc1 the results were TRPM1 prom inh inactive, Peg3 prom inh-1 59.2, HIF-2a inh inactive, EBV LMP1 NFkB 43.4, CF NFkB block inactive, KKLEB cytotox inactive and Peg3 prom inh-2 67.3.
For CN(C)c1ccc(/C=C/c2ccc3c4ccccc4ccc3[n+]2-c2ccccc2)cc1 the results were TRPM1 prom inh 104, Peg3 prom inh-1 106, HIF-2a inh 96, EBV LMP1 NFkB inactive, CF NFkB block inactive, KKLEB cytotox inactive and Peg3 prom inh-2 100.
For c1ccc(-c2nnc(N3CCN(c4ccccn4)CC3)c3ccccc23)cc1 the results were TRPM1 prom inh inactive, Peg3 prom inh-1 inactive, HIF-2a inh inactive, EBV LMP1 NFkB inactive, CF NFkB block inactive and KKLEB cytotox inactive.
`O=C(CN1CCN(S(=O)(=O)c2ccccc2C(F)(F)F)CC1)NCc1cccs1` gave TRPM1 prom inh inactive, Peg3 prom inh-1 inactive, HIF-2a inh inactive, EBV LMP1 NFkB inactive, CF NFkB block inactive and KKLEB cytotox inactive.
`C[C@@H]1CN([C@H](C)CO)C(=O)CCCn2nncc2CO[C@H]1CN(C)Cc1cccc(O)c1` gave Peg3 prom inh-1 inactive, HIF-2a inh inactive, EBV LMP1 NFkB inactive, CF NFkB block inactive and KKLEB cytotox inactive.
`COc1cc(OC)cc(C2=Cc3ccccc3C(CC(=O)c3ccco3)N2c2ccc(-c3ccc(C(N)=O)cc3)cc2)c1` (configuration not stated) gave HIF-2a inh inactive.
`CCC(=O)N1CCCC(C)(C(=O)NS(=O)(=O)c2cccs2)C1` (configuration not stated) gave Peg3 prom inh-1 inactive, HIF-2a inh inactive, CF NFkB block inactive and KKLEB cytotox inactive.
For CN[C@H]1C[C@H]2c3[nH]c4ccc(-c5ccc(OC)cc5)cc4c3CCN2C(=O)[C@H]1[C@H](C)O the results were Peg3 prom inh-1 101, HIF-2a inh inactive, EBV LMP1 NFkB inactive, CF NFkB block inactive, KKLEB cytotox inactive and Peg3 prom inh-2 98.
`Cc1cccc(C(=O)N[C@H](C(=O)Nc2nnc(C3CC3)s2)C(C)C)c1` gave TRPM1 prom inh inactive, Peg3 prom inh-1 inactive, HIF-2a inh inactive, EBV LMP1 NFkB inactive, CF NFkB block inactive and KKLEB cytotox inactive.
Oc1ccc(C23CCCC2C2(CCCC2)c2ccc(O)cc2O3)c(O)c1 (configuration not stated) was read as TRPM1 prom inh inactive, Peg3 prom inh-1 51.4, HIF-2a inh inactive, EBV LMP1 NFkB inactive, CF NFkB block inactive, KKLEB cytotox inactive and Peg3 prom inh-2 44.1.
COc1ccc(C[C@H]2CN3C(=NC[C@@H]3Cc3ccc(O)cc3)N2C[C@H](C)NC(=O)c2ccc(C)c(Br)c2)cc1 was read as TRPM1 prom inh inactive, Peg3 prom inh-1 101, HIF-2a inh inactive, EBV LMP1 NFkB inactive, CF NFkB block inactive, KKLEB cytotox inactive and Peg3 prom inh-2 97.
CN(C)CCCN(C(=O)CCc1ccccc1)c1nc2ccc(F)cc2s1 was read as TRPM1 prom inh inactive, Peg3 prom inh-1 inactive, HIF-2a inh inactive, EBV LMP1 NFkB inactive, CF NFkB block inactive and KKLEB cytotox inactive.
